We go through 8 compounds from the supplement of paper PMC11732987, “Enantioselective OTUD7B fragment discovery through chemoproteomics screening and high-throughput optimisation” (Communications Chemistry, 2025).

Assay in all cases: log2 ratio of Biotin-Ahx-Ub-VS probe labelling (fragment/DMSO); higher = less target engagement (more negative = stronger competition), active = hit call of the paper (q ≤ 0.05, log2 ratio ≤ -1)
Conditions in all cases: compound concentration: 200 uM; treatment time: 3 h

The target in one test is T1, ALG13 (UniProt Q9NP73).
T1 sequence (whole entry): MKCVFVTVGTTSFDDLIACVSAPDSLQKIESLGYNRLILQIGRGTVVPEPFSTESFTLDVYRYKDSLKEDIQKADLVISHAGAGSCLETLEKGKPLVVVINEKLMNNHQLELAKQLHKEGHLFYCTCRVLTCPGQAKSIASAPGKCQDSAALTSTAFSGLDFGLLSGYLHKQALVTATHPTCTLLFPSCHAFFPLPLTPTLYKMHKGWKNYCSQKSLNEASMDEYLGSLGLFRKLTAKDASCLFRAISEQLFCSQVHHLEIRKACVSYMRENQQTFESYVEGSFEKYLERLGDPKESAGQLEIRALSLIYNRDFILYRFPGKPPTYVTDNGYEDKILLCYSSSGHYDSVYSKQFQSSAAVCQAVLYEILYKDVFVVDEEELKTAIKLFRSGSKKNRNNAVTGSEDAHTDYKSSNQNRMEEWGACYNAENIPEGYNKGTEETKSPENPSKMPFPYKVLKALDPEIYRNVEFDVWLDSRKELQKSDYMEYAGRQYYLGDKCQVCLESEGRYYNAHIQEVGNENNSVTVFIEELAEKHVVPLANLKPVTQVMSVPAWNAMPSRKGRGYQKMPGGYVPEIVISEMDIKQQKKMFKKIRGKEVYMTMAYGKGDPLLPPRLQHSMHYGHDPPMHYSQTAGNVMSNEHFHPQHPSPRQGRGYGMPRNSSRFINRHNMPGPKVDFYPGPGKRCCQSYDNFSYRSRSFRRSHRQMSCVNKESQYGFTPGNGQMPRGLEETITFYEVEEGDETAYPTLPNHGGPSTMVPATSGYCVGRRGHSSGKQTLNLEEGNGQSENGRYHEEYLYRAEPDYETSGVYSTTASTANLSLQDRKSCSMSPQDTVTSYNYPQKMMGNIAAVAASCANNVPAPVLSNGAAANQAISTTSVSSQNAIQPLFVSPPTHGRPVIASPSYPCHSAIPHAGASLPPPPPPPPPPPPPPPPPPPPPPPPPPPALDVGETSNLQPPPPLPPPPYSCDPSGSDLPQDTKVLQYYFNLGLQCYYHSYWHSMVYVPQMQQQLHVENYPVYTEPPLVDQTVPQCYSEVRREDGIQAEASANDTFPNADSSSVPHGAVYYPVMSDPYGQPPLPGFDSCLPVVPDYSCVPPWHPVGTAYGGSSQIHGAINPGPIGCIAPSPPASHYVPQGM
The procedure, abridged: (§1)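 Each value is an average log2 ratio of fragment to vehicle, tested by unpaired t-test. The underlying Spectronaut label-free quantities were global-median-normalised, and only proteins with ≥2 unique peptides were included. Triplicate HEK293T lysate samples (495 µg) were exposed to fragment at 200 µM or vehicle for 3 h, then to Biotin-Ahx-Ub-VS at 0.5 µM final for 1 h, before NeutrAvidin enrichment of labelled DUBs, LysC and trypsin digestion, and diaPASEF LC-MS/MS.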

The target in another test is ATXN3 (UniProt P54252). The procedure, abridged:
as §1

The target of a further test is T2, BAP1 (UniProt Q92560).
T2 sequence (whole entry): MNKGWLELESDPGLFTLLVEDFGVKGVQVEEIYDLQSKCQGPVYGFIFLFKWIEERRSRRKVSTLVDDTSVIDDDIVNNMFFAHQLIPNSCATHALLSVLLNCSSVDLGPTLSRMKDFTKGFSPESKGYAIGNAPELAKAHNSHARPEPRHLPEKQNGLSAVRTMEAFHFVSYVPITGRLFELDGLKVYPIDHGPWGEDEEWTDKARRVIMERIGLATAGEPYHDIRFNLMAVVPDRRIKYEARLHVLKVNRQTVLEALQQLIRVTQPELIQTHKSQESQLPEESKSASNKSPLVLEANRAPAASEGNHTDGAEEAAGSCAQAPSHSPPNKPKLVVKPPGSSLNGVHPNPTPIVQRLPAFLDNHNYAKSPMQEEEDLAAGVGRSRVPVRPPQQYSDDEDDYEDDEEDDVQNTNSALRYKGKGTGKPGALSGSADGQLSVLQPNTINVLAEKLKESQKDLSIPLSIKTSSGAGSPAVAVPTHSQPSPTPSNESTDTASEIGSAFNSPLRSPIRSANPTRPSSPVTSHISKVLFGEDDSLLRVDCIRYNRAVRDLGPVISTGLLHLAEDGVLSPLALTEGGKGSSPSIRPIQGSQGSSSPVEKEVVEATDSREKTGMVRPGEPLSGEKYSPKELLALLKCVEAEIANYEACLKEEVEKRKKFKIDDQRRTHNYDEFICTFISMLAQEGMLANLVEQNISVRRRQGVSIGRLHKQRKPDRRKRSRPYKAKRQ
The method, boiled down:
as §1

The next test concerns the target EIF3F (UniProt O00303). The method, boiled down: as §1
Another test deals with EIF3H (UniProt O15372). The method, boiled down: as §1
EIF3H, sequence (O15372 whole entry): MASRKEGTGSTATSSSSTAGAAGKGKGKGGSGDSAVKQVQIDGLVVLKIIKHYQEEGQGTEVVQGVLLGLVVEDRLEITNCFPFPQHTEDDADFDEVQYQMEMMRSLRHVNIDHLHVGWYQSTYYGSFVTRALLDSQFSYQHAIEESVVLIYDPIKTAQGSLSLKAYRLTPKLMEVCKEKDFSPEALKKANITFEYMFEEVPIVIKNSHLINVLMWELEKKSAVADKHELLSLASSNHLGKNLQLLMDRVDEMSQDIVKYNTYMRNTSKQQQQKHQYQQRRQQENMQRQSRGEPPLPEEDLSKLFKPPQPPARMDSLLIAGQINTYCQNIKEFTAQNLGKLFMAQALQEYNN
The next test deals with T3, FAM105A (UniProt Q9NUU6).
T3 sequence (whole entry): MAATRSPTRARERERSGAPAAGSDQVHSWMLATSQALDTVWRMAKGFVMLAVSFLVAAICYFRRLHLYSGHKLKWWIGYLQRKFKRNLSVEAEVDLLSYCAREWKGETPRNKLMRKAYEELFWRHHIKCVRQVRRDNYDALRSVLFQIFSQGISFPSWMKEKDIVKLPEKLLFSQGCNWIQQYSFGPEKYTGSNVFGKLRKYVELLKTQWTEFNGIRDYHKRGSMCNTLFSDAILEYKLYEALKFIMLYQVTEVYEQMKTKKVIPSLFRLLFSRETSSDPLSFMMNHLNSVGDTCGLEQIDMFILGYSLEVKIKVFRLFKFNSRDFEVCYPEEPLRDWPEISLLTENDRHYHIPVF
The procedure, abridged:
as §1

The next test addresses OTUB1 (UniProt Q96FW1). The method, boiled down:
as §1

The target of the next test is T4, OTUD4 (UniProt Q01804).
T4 sequence (whole entry): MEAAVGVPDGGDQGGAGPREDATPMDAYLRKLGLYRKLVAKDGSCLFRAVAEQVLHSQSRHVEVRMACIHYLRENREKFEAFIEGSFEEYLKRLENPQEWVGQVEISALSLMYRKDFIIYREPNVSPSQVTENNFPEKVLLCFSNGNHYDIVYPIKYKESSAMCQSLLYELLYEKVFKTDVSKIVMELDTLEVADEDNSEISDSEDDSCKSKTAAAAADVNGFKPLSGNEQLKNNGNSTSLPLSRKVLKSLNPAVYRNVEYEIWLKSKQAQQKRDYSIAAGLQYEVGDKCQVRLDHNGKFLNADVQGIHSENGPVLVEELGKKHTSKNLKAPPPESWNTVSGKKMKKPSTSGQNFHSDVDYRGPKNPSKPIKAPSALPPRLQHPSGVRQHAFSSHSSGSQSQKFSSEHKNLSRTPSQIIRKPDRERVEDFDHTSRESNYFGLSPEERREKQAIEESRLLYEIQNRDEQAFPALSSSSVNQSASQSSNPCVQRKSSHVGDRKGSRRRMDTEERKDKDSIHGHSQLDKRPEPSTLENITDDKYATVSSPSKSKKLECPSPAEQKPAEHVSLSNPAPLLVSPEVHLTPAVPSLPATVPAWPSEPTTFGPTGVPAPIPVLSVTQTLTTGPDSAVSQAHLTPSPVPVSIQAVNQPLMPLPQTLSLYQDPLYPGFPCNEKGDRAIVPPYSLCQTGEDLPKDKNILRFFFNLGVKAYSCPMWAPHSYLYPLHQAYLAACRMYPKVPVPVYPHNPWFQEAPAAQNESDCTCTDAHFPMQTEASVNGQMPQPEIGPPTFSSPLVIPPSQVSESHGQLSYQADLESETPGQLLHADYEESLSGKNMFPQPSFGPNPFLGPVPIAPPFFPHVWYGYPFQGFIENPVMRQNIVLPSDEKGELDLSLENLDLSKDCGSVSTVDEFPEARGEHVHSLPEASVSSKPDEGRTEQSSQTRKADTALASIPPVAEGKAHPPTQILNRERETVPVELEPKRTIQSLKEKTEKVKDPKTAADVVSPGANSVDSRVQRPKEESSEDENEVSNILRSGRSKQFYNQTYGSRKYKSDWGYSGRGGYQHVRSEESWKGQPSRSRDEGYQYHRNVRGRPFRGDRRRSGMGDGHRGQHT
The method, boiled down:
as §1

The next test concerns the target T5, OTUD5 (UniProt Q96G74).
T5 sequence (whole entry): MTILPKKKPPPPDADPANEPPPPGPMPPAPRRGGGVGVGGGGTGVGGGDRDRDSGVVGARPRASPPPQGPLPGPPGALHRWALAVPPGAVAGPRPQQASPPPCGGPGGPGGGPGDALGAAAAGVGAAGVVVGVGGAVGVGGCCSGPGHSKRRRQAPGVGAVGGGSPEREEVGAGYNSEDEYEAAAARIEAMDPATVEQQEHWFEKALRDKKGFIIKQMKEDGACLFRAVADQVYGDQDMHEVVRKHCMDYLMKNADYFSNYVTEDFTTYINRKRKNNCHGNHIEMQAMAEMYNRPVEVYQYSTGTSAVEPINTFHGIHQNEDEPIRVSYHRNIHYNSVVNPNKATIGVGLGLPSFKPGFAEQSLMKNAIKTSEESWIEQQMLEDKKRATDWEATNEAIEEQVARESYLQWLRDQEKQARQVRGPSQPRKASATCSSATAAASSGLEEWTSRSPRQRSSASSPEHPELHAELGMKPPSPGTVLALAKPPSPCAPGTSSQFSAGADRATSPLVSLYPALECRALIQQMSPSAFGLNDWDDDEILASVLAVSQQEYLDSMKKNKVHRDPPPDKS
The method, boiled down: as §1

Values without a mark were called inactive.

EIF3F, sequence (O00303 whole entry): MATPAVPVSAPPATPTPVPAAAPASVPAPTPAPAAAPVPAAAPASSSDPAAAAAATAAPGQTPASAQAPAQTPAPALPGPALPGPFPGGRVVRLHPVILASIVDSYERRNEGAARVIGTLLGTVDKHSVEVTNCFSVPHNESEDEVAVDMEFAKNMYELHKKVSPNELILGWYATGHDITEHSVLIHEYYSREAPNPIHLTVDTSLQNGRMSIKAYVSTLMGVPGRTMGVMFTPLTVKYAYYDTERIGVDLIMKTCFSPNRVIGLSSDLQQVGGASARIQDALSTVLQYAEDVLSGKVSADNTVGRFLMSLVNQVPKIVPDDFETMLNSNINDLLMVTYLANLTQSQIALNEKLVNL
OTUB1, sequence (Q96FW1 whole entry): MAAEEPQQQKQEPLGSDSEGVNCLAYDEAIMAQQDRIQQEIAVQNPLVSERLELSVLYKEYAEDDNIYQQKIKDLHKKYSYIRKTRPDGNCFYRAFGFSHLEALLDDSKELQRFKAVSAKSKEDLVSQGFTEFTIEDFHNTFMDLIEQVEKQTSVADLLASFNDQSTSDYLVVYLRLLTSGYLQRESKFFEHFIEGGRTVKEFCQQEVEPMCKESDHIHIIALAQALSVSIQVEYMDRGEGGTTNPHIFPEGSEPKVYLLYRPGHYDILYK
ATXN3, sequence (P54252 whole entry): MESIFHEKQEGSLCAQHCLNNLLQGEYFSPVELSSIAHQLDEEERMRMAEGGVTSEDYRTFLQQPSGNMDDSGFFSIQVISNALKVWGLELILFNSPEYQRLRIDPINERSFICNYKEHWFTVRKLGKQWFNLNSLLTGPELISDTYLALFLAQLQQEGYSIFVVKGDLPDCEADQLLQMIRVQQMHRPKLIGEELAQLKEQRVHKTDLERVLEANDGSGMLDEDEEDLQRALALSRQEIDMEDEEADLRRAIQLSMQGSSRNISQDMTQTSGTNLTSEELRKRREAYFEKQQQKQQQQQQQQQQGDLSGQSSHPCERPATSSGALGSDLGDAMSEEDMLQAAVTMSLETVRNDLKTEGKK

Consider `O=C(CCl)NCCc1cccc2ccccc12`, for which the “log2 ratio of Biotin-Ahx-Ub-VS probe labelling” value (shortened to “log2 ratio”) in the test with ALG13 is -0.35; with ATXN3, 0.214; with BAP1 it was -1.22 (active); in the test with EIF3F, 0.273; in the test with EIF3H, 0.236; with FAM105A it was 0.159. In addition, the “log2 ratio” value was 0.162 with OTUB1, 0.0626 with OTUD4 and 0.0474 with OTUD5.
Turning to `Cc1cccc(C(CNC(=O)CCl)N2CCOCC2)c1.Cl` (configuration not stated), the “log2 ratio” value in the test with ALG13 was -0.0491; in the test with ATXN3, 0.0164; with BAP1 it was -0.497; with EIF3F, 0.0302; with EIF3H, 0.267; with FAM105A, -0.778. Further, the “log2 ratio” value with OTUB1 is -0.156; with OTUD4, -0.199; with OTUD5, -0.241.
As for `Cc1n[nH]c2c1CN(C(=O)CCl)CC2`, the “log2 ratio” value with ALG13 was 0.0341; with ATXN3 it was -0.888; in the test with BAP1, -1.1; in the test with EIF3F, -0.389; with EIF3H, 0.366; with FAM105A, 0.0256. The “log2 ratio” value with OTUB1 is -0.0671; with OTUD4, -0.753; with OTUD5, -1.05 (active).
For the compound `CC(C)n1nccc1NC(=O)CCl`, the “log2 ratio” value with ALG13 is -0.568; with ATXN3 it was -0.233; with BAP1, -4.23 (active); in the test with EIF3F, -0.0764; in the test with EIF3H it was 0.237; with FAM105A, 0.00922. The “log2 ratio” value with OTUB1 is -0.27; in the test with OTUD4, -0.438; with OTUD5, -0.522.
Regarding `Cc1ccc(CN(C)C(=O)CCl)o1`, the “log2 ratio” value in the test with ALG13 is 0.042; in the test with ATXN3, -0.103; with BAP1, -0.4; with EIF3F, -0.0182; in the test with EIF3H, -0.047; with FAM105A, 0.277. Moreover, the “log2 ratio” value with OTUB1 was 0.103; with OTUD4, 0.05; with OTUD5, -0.308.
For `N#Cc1ccc(CNC(=O)CCl)cc1`, the “log2 ratio” value with ALG13 is -0.583; in the test with ATXN3, -0.171; with BAP1, -3.38 (active); in the test with EIF3F, -0.0324; with EIF3H, 0.142; with FAM105A it was -0.00692. The “log2 ratio” value is -0.0861 with OTUB1, -0.138 in the test with OTUD4 and -0.348 in the test with OTUD5.
Regarding `O=C(CCl)N1CCCC2CCCCC21` (configuration not stated), the “log2 ratio” value in the test with ALG13 was -0.21; in the test with ATXN3 it was -0.321; with BAP1 it was -0.281; in the test with EIF3F, -0.196; in the test with EIF3H, 0.299; with FAM105A it was 0.212. For the same compound, the “log2 ratio” value is 0.0815 with OTUB1, -0.106 in the test with OTUD4 and -0.314 in the test with OTUD5.
`CC(O)CC1CCN(C(=O)CCl)CC1` (configuration not stated): the “log2 ratio” value in the test with ALG13 was -0.345; in the test with ATXN3 it was -0.291; with BAP1 it was -0.221; in the test with EIF3F, -0.0746; in the test with EIF3H, 0.247; in the test with FAM105A, -0.12. The “log2 ratio” value with OTUB1 was 0.128; in the test with OTUD4, 0.0747; with OTUD5 it was -0.195.
